Assay results taken from PubChem BioAssay (NCATS).
Inconclusive results are not listed. The source made the active and inactive calls. Calls come from the whole dose curve; as a rule, active = well fitted curve in either direction with a large enough effect (not every such curve was filed as active); inconclusive = small, poorly fitted or top-dose-only effect, or another doubt; inactive = flat fitted curve, though single readings scatter.

Assay: Stat Signaling Pathway (AID 446);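 note: ME-180 cervical cancer cells given 40 pM IL-6 alongside compound; SIE-controlled beta-lactamase reporter measured as 460/530 nm FRET emission ratio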
Conditions: ME-180 (cervical carcinoma) SIE beta-lactamase reporter, IL-6 stimulated, 5 h; at 17.2 µM (top of the series) unless noted
Procedure, shortened: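 FRET read-out (405 nm excitation, 460/530 nm emission) of a beta-lactamase reporter under a STAT-inducible element in ME-180 cervical carcinoma cells. Cells with compound receive 40 pM IL-6 for 5 h. Values are normalised to AC90 stimulation and AC90 JAK-inhibitor controls.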
% is set by controls: 0 for no effect and ±100 for the full control effect.

activity, negative = inhibition, inactive:
COCCN(C(=O)Nc1ccccc1)c1ccccc1C 6.32%, Oc1ccc2ccccc2c1/C=N/n1cnnc1 -0.766%, Cn1c(=O)c2c(nc(NCC(O)CO)n2CCc2ccccc2)n(C)c1=O (stereo unspecified) 1.91%, CC1=C(C(=O)Nc2ccccc2)C(c2ccncc2)C(C#N)=C(SCC(=O)NC(C)C)N1 (stereo unspecified) -4.3%, C=C(C)C1Cc2c(C)nn(-c3nc(C)cc(C)n3)c2C1 (stereo unspecified) 0.182%, Cc1[nH]nc2c1C(CCc1ccccc1)C(C#N)=C(N)O2 (stereo unspecified) -1.82%, COCCN(CCOC)C(=O)C12CCC(C)(C(=O)C1)C2(C)C (stereo unspecified) 3.59%, COc1ccc(C2CC(=O)C(C=NCCN3CCOCC3)=C(O)C2)cc1 (stereo unspecified) -0.652%, CN1CCN(c2nc(C(N)=O)cc(-c3ccccc3)n2)CC1 20.9%, COc1cccc(COc2nc3c(c(=O)n(C)c(=O)n3C)n2C)c1 -3.58%, COc1ccccc1N(O)C1CC(=O)N(c2ccc(F)cc2)C1=O (stereo unspecified) 1.38%, O=C(Nc1ccccc1)c1cc(N2CCOCC2)nc2ccccc12 1.13%, COc1ccc(Cn2c(O)cc(=O)[nH]c2=O)cc1 -3.75%, COC(=O)C(NC(=O)c1ccco1)(Nc1ccc(Br)cn1)C(F)(F)F (stereo unspecified) -13%, CC(=O)Nc1ccc(Oc2ccc3nc(C)[nH]c3c2)cc1 -5.58%, CC(C)C(C(=O)Nc1ncn[nH]1)N1C(=O)c2ccccc2C1=O (stereo unspecified) -1.14%
